Assay outcomes from PubChem.
Compounds with a hit are over-represented: about 18% of the library has one in this group of screens.
IL-1B inflam inh: inhibitors of inflammasome signaling (IL-1 beta secretion). THP-1 LPS/ATP IL-1B secretion, AlphaLISA, 16 h; active compounds read low. AID 743279. activity change, % at 57.5 µM. 360,000 compounds, 4.7% hits; in the data active = activity change below about -50%; inconclusive = mostly about -30% to -49%; note: % is set by controls: 0 for no effect and ±100 for the full control effect
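Secreted IL-1B measured by AlphaLISA bead assay after 16 h compound exposure of THP-1 cells; compounds (final up to 57.5 uM) added 1 h before LPS (250 ng/mL) and ATP (1.25 mM) stimulation; lower signal means less secretion.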
TDP1 inh: blocks human tyrosyl-DNA phosphodiesterase 1. Potency, µM (highest dose often 130 µM), inactives show top-dose activity change, negative = inhibition, usual class: inhibitors. AID 485290. 350,000 compounds, 0.28% hits. Q9NUW8. recombinant TDP1, AlphaScreen DNA substrate cleavage; note: potency is the fitted concentration of half-maximal effect; % is set by controls: 0 for no effect and ±100 for the full control effect; nearly all actives have a fitted effect of over 40% in size
Target sequence (Q9NUW8 whole entry, looked up): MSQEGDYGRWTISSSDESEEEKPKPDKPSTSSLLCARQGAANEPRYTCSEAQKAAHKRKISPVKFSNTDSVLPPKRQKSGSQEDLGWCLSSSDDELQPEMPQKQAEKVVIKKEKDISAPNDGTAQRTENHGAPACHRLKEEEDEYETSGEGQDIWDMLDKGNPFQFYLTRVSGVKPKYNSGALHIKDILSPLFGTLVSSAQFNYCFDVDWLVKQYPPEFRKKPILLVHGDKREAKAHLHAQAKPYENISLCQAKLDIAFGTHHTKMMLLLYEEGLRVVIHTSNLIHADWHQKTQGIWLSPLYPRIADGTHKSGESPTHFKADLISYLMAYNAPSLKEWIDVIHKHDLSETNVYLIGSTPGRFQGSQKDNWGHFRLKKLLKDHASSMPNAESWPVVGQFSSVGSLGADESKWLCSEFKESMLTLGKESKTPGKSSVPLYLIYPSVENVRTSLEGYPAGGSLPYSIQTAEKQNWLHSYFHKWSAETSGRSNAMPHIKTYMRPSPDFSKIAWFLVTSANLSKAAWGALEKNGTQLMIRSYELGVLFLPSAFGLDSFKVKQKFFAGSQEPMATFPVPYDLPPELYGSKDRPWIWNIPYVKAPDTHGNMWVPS
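E. coli-derived human Tdp1, 1 nM final. Cpd preinc 15 min RT; substrate 15 nM final, 5 min RT; AS bead mix 10 ug/ml final, 10 min RT. Signal loss = tyrosine-FITC cleavage. No-enzyme wells = max signal.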
DT40 TDP1 no CPT: qHTS for Inhibitors of human tyrosyl-DNA phosphodiesterase 1 (TDP1): qHTS in cells in absence of CPT; Potency, µM (titrated, usually from 46.2 µM), for inactives: at the highest dose activity change, negative = growth inhibition, usual class: inhibitors; 420,000 compounds, 15% hits; AID 686978, 2013; DT40 Tdp1-/- hTDP1 cells, no CPT, ATP luminescence, 48 h; note: potency is the fitted concentration of half-maximal effect; % is set by controls: 0 for no effect and ±100 for the full control effect; nearly all actives have a fitted effect of over 55% in size
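Seeded 400 DT40-hTDP1 cells/well (vehicle DMSO, no 20 nM CPT); pinned compounds; ≥48 hr at 37 °C; CellTiter-Glo luminescence as viability measure.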
HepG2 tox: counter-screen for TGF-b inhibitors: cytotoxicity in HepG2 cells. HepG2 CAGA-GFP viability, ATP luminescence, 18 h. Potency, µM (series often up to 46.1 µM), without a hit: at the top dose activity change, negative = cytotoxicity, actives largely listed as cytotoxic. 410,000 compounds, 0.76% hits. AID 588856; note: potency is the fitted concentration of half-maximal effect
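HepG2 CAGA-GFP cells (1000/well, DMEM with 1% FBS) received compound, then TGF-beta at 500 pg/mL final, and were incubated 18 hours at 37 degrees C. Viability was read by CellTiter-Glo luminescence. Media-only wells were set as complete cell-killing and DMSO as no toxicity.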
TDP1 cell CPT: growth inhibition of DT40 Tdp1-/-;hTDP1 cells with camptothecin (screen for TDP1 inhibitors); chicken DT40 Tdp1-/-;hTDP1 cells + 20 nM CPT, ATP luminescence, 48 h; Potency, µM (highest dose often 46.2 µM), for inactives: at the top dose activity change, negative = growth inhibition, hits mostly inhibitors; 420,000 compounds, 12% hits; note: potency is the fitted concentration of half-maximal effect; % is set by controls: 0 for no effect and ±100 for the full control effect; nearly all actives have a fitted effect of over 55% in size
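Chicken DT40 Tdp1-/- cells stably complemented with human TDP1 were seeded at 400 cells/well in medium containing 20 nM camptothecin, exposed to pin-transferred compounds, and grown at 37 °C for at least 48 hr. Viability was read as ATP luminescence.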
TGFb SMAD3 inh: blocks TGF-b signaling | HepG2 CAGA-GFP TGF-b/SMAD3 reporter, GFP fluorescence, 18 h; TGF-beta stimulated, 500 pg/mL final | Potency, µM (top dose mostly 46.1 µM), without a hit: top-dose activity, negative = inhibition, usual class: inhibitors | 410,000 compounds, 1.2% hits | AID 588855; note: potency is the fitted concentration of half-maximal effect; % is set by controls: 0 for no effect and ±100 for the full control effect; nearly all actives have a fitted effect of over 65% in size
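Using HEPG2 CAGA-GFP reporter cells at 1000 cells/well, we pinned test compounds, stimulated with recombinant TGF-beta (500 pg/mL final) and measured total well GFP after 18 h.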
* marks the source's active call; other numbers are inactive results; ? = inconclusive; . = not tested or not shown; [ ] = remark or other dose. Unless noted, calls come from the whole dose curve; as a rule, active = well fitted curve in the direction sought with a large enough effect; inconclusive = small, poorly fitted or top-dose-only effect, or another doubt; inactive = no such curve, though single readings can be large; an effect the other way counts as inactive or inconclusive.

SMILES	IL-1B inflam inh	TDP1 inh	DT40 TDP1 no CPT	HepG2 tox	TDP1 cell CPT	TGFb SMAD3 inh
CCC1CN(C(=O)N2CCC(C(=O)NCCOC)CC2)c2ccccc2O1 (configuration not stated)	.	-4%	-12%	-2%	-14%	0%
Cc1cc(C(=O)COC(=O)Cc2n[nH]c(=O)c3ccccc23)c(C)n1-c1ccc2c(c1)OCO2	27	5%	21µM*	-14%	18µM*	-18%
O=C1C(Cc2ccccc2)Nc2ncnc(N3CCN(c4ccccc4)CC3)c2N1Cc1ccccc1 (configuration not stated)	-59*	.	18µM*	-21%	?	-10%
COc1ccc(C(=O)N2CCN(c3ccc([N+](=O)[O-])c(NCCc4ccc(OC)c(OC)c4)c3)CC2)cc1	?	5%	2.6µM*	-35%	4.1µM*	?
COCCNc1nc(NCCOc2ccccc2)c2sc(-c3ccccc3)cc2n1	-107*	.	15µM*	-69%	16µM*	?
O=C(CS(=O)c1ccccc1[N+](=O)[O-])Oc1ccc(Br)cc1 (configuration not stated)	-62*	.	-17%	-15%	-19%	-13%
CCOC(=O)C1CCCN(CC(=O)Nc2cccc(C(C)=O)c2)C1 (configuration not stated)	-3	-10%	20%	-16%	5%	7%
CC1(c2ccc(OC(F)F)cc2)NC(=O)N(CC(=O)Nc2ccc3c(c2)OCO3)C1=O (configuration not stated)	37	1%	?	-24%	16µM*	33%
C1=C(CCNc2nnnn2-c2ccccc2)CCCC1	47	6%	?	-22%	18µM*	-3%
CC1CCCCN1C(=O)c1cnn2c1NC(=C1CC1)C=C2C(F)F (configuration not stated)	.	.	?	.	10%	.
COc1cccc2cc(C(N)=O)/c(=N/NC(=O)COc3ccc(Cl)cc3)oc12	.	1%	.	.	.	.
COc1cc(CN2CCC3(CC2)CC3C(=O)Nc2ccc3sc(C)nc3c2)ccc1F (configuration not stated)	.	.	-15%	.	-8%	.
COCCNC(=S)N/N=C/c1c2ccccc2cc2ccccc12	22	5%[0.0935 µM]	4.1µM*	-9%	3.7µM*	?
Cn1c(CCNC(=O)C2CC23CCN(C(=O)C2=CCCC2)CC3)nc2ccccc21 (configuration not stated)	.	.	-22%	.	9%[9.04 µM]	.
CC(C)C[C@H]1CN([C@@H](Cc2ccc(O)cc2)CN2CCC[C@H]2CN2C(=O)C(=O)NC[C@@H]2Cc2ccccc2)C(=O)C(=O)N1CCc1ccccc1	0	.	0%	.	10%	.
CCC(=O)N1C2=C(c3ccccc3[C@@H]1CC(=O)Nc1ccc3ccccc3c1)[C@@H]1C(=O)N(c3ccccc3)C(=O)[C@@H]1[C@H](C)C2	.	17%[12.3 µM]	.	.	.	.
O=C(CCCOc1ccc(Cl)cc1Cl)N/N=C/c1ccc(Cl)cc1	?	-5%	23µM*	-55%	?	?
CC(=O)c1ccc(NC(=O)c2noc3c2CCC3)cc1	-1	25µM*	10%	-8%	2%	0%
CS(=O)(=O)Nc1ccc(C2=NN(C(=O)c3ccco3)C(c3ccc(F)cc3)C2)cc1 (configuration not stated)	-79*	6%	16µM*	-16%	-30%	-5%
COc1ccc(CCNC(=O)C2CC(c3cccc(F)c3)=NO2)cc1 (configuration not stated)	18	5%	-17%	1%	-8%	-19%
O=C(CN1CCN(S(=O)(=O)c2ccc(Cl)cc2)CC1)c1ccc(O)c(O)c1	45	0%	8.2µM*	-24%	12µM*	?
COc1ccc(CNC(=O)C2CCN(S(=O)(=O)c3ccc4nc5c(c(C(=O)O)c4c3)CCCC5)CC2)cc1	-5	0%	8%	7%	0%	1%
